# In PubChem BioAssay (EPA / NIEHS):
# Values joined by “and” are separate entries in the source; they are usually repeats but may differ in a detail not shown here. Equal values may be shown once. Some structures have more than one record in an assay (separate samples or runs), and their calls can disagree. Active and inactive are the calls of the source. Rule for the calls: active = hit-call score of the fitted dose curve at least 0.9, where 1 is the maximum; inactive = score below 0.9.
# Assay: CCTE_Shafer_MEA_dev_network_spike_peak: CCTE's Neural Network Formation Assay for Mean Number of Electrodes in Network Spike, Shafer Lab (AID 2284049)
# Procedure: CCTE_Shafer_MEA_dev assay is conducted using Axion Biosystems 48 well microelectrode array (MEA) plates and Maestro recording system. Each well of the MEA plate contains a grid of 16 microelectrodes embedded in the culture surface. Electrically active cells, such as neurons, can be cultured over the electrodes, and electrical activity in these cells can be recorded extracellularly. The spontaneous firing of neurons is captured from each electrode on a microsecond timescale providing both temporally and spatially precise data. […] The CCTE_Shafer_MEA_dev assay uses primary cultures of rat cortical neurons. Recordings are made on days post-plating 5, 7, 9 and 12. As these cultures mature over time, neural networks develop functional activity and form cohesive networks in which electrical activity can be highly coordinated. CCTE_Shafer_MEA_dev_network_spike_peak is 1 of 19 assay components of the CCTE_Shafer_MEA_dev assay. It measures the average number of electrodes participating at the peak of a network spike (the peak of a temporally-clustered group of action potential firing across multiple electrodes) during a recording in a microelectrode array (MEA) using Axion Biosystems Maestro 768 channel amplifier with the AxIS adaptive spike detector. To collapse across multiple recordings made on days post-plating 5, 7, 9 and 12, the trapezoidal area-under-the-curve of the component is calculated.Data from the assay component CCTE_Shafer_MEA_dev_network_spike_peak was analyzed into 1 assay endpoint. This assay endpoint, CCTE_Shafer_MEA_dev_network_spike_peak, was analyzed in the negative analysis fitting direction relative to DMSO as the negative control and baseline of activity. Using a type of functional reporter, gain or loss-of-signal activity can be used to understand electrical activity.
# On the day prior to culture, each well was coated thoroughly with 150 uL of 0.05% polyethyleneimine (PEI, Sigma Cat P3143) in 50 mM HEPES (Sigma Cat H7523) at a pH of 8. The plate was incubated at 37C for one hour. PEI was rinsed out with 500 uL of sterile water three times. Plates were stored at 4C until the day of culture. This culture was plated at a seeding density of 1.5 x 10^5 cells/well on a 48-well MEA plate, prepared as described above. Cells were administered via a 25 uL media/laminin ([…]; Sigma Cat L2020-1MG) drop directly onto the microelectrode array, as adding the cells with the laminin results in better attachment than pre-coating with laminin. After 2 hours, an additional 475 uL of cortical media was added and the cells returned to the incubator. Exposure starts at day 0 of plating and is continued over twelve days of network development until the experiment is terminated. Cells are fed with fresh medium on DIV 5 and 9, following the recordings on those days. The entire volume of media in the well is exchanged and any vehicle or compound treatment is renewed. Complete details are found in OP-NHEERL/ISTD/SBB/TJS/2015-03-r0 (available on request, email shafer.tim@epa.gov). Measurement of the electrical activity is non-invasive, and recordings can be made from the same plate over multiple different days of the culture. In cortical neurons, this allows for the measurement of extracellular action potentials over the period during which networks form in the MEA plate.
Structure (SMILES),AC50,outcome
O=[As]O,1.67 µM (active),
Cn1nc(C(F)(F)F)c(CS(=O)(=O)C2=NOC(C)(C)C2)c1OC(F)F,50 µM (active),
CC(C)CCCCCCCOP(=O)(Oc1ccccc1)Oc1ccccc1,,inactive
CC1(C)C(C=C(Cl)Cl)C1C(=O)O[C@H](C#N)c1cccc(Oc2ccccc2)c1 (stereo not given in full),2.75 µM (active),
C=CCN1CC[C@]23c4c5ccc(O)c4O[C@H]2C(=O)CC[C@@]3(O)[C@H]1C5,,inactive
[CH3][Hg][Cl],0.356 µM (active),
C[C@H](N)Cc1ccccc1,,inactive
O.O.O.O.O.[Cd+2].[Cd+2].[Cl-].[Cl-].[Cl-].[Cl-],0.372 µM (active),
CC1(C)[C@H](C=C(Cl)Cl)[C@@H]1C(=O)O[C@@H](C#N)c1cccc(Oc2ccccc2)c1,8.44 µM (active),
CCCCC(CC)COC(=O)c1cc(Br)c(Br)c(Br)c1Br (stereo not given),18.9 µM (active),
NCCc1cc(O)c(O)cc1O,6.57 µM (active),
CNC(=N[N+](=O)[O-])NCC1CCOC1 (stereo not given),,inactive
[Cd+2].[Cl-].[Cl-],0.208 µM (active),
CCC[CH2][Sn]([CH2]CCC)([CH2]CCC)[O][Sn]([CH2]CCC)([CH2]CCC)[CH2]CCC,0.0457 µM (active),
CCOP(=O)(Oc1cnc(C(C)(C)C)nc1)OC(C)C (stereo not given),,inactive
C/C(=C/C=C/[C@@H](C)C(=O)O)[C@H]1CN[C@H](C(=O)O)[C@H]1CC(=O)O,1.83 µM (active),inactive
[CH3][Sn]([CH3])[CH3],0.224 µM (active),
COC(=O)[C@H]1[C@@H](OC(=O)c2ccccc2)C[C@@H]2CC[C@H]1N2C,,inactive
CCOP(=O)(O)OCC (tested in a mixture with another compound),,inactive
CCOP(=O)(OCC)OC(Cl)C(Cl)(Cl)Cl (stereo not given),2.29 µM (active),

Structure (SMILES),AC50,outcome
C[n+]1ccc(-c2ccccc2)cc1,6.52 µM (active),
Brc1ccc(Oc2cc(Br)c(Br)cc2Br)c(Br)c1,10 µM (active),
CC(=O)[O-].[Tl+],,inactive
CN1C(=O)CN=C(c2ccccc2)c2cc(Cl)ccc21,,inactive
CP(=O)(O)CCC(N)C(=O)O (stereo not given),,inactive
CC(=O)[O-].CC(=O)[O-].O.O.O.[Pb+2],12.5 µM (active),
CCOP(=S)(OCC)SCS(=O)C(C)(C)C (stereo not given),0.555 µM (active),
CCC1(c2ccccc2)C(=O)NC(=O)NC1=O,,inactive
CCOP(=O)(OCC)SCSCC,49.8 µM (active),
O=C(O)CNCP(=O)(O)O,,inactive
C#CCN(C)[C@H](C)Cc1ccccc1,,inactive
c1ccc2c(c1)cc1ccc3cccc4ccc2c1c34,,inactive
CCOP(=O)(OCC)SCSC(C)(C)C,49.5 µM (active),
CN[C@]1(c2ccccc2Cl)CCCCC1=O,,inactive
Brc1ccc(Oc2ccc(Br)cc2Br)c(Br)c1,13.2 nM (active) and 10 µM (active),
CC1(C)C(C=C(Cl)c2ccc(Cl)cc2)C1C(=O)OC(C#N)c1ccc(F)c(Oc2ccccc2)c1 (stereo not given),13.1 µM (active),
CC1(C)[C@@H](C=C(Cl)Cl)[C@@H]1C(=O)O[C@@H](C#N)c1ccc(F)c(Oc2ccccc2)c1,11.8 µM (active),
CC1(C)[C@H](C=C(Cl)Cl)[C@H]1C(=O)OCc1c(F)c(F)cc(F)c1F,16.7 µM (active),
c1ccc2cc3c(cc2c1)-c1cccc2cccc-3c12,,inactive
